Test results: PubChem BioAssay
The source made the active and inactive calls.

Key:
[1] = tested on: Plasmodium falciparum Sir2 (PF13_0152, Sir2A); experiment: pfSir2 binders on small-molecule microarrays, primary screen, biochemical, small-molecule microarray, 635 nm fluorescence (AID 1098); conditions: small-molecule microarray binding, fluorescence 635 nm; higher = more signal;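 note: score merges spot fluorescence intensity with its signal-to-noise ratio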
[2] = small-molecule microarray binders of probe aDKK1, primary screen, biochemical, biotinylated probe, 635/667 nm fluorescence (AID 1099); conditions: higher = more signal;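 note: score merges 667nm spot fluorescence with signal to noise across triplicate slides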
[3] = small-molecule microarray binders of probe aCHRDL2, primary screen, biochemical, biotinylated probe, 635/667 nm fluorescence (AID 1100); conditions: higher = more signal
[4] = splicing luciferase reporter signal modulators, primary screen, spliceosome inhibition project, cell-based, HEK293, splice +/- reporter (AID 1101); conditions: luminescence, 24 h, higher = more signal, called active from +8 up or from −8 down;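 note: HEK293 cells carrying a splicing-competent luciferase reporter gene; test concentration not given here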
[5] = biological target: Fibroblast growth factor 10 (Homo sapiens) (UniProt O15520); experiment: FGF10 binders on small-molecule microarrays, primary screen, biochemical, small-molecule microarray, 635 nm fluorescence (AID 1102); conditions: FGF10 binding, fluorescence 635 nm, higher = more signal
Chain of Fibroblast growth factor 10 (Homo sapiens) (O15520 whole entry, looked up): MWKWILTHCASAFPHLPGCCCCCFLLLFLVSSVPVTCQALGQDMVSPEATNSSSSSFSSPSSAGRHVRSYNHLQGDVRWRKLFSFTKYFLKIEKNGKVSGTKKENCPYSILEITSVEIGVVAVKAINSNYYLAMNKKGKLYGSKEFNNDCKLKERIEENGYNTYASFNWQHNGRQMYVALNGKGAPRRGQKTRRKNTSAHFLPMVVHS

[6] = tested on: glycogen synthase kinase-3 (GSK3A per assay name; protocol says GSK3B); experiment: GSK3 binders on small-molecule microarrays, primary screen, biochemical, small-molecule microarray, 635 nm fluorescence, GSK3A (AID 1103); conditions: small-molecule microarray binding, fluorescence 635 nm; higher = more signal; note: the record names both GSK3A and GSK3B
[7] = biological target: Epidermal growth factor receptor (Homo sapiens) (UniProt P00533); experiment: EGFR binders on small-molecule microarrays, primary screen, biochemical, small-molecule microarray, 635 nm fluorescence (AID 1104); conditions: EGFR binding, higher = more signal;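 note: score merges 667 nm emission intensity with spot signal to noise over triplicate slides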
Chain of Epidermal growth factor receptor (Homo sapiens) (P00533 whole entry, looked up): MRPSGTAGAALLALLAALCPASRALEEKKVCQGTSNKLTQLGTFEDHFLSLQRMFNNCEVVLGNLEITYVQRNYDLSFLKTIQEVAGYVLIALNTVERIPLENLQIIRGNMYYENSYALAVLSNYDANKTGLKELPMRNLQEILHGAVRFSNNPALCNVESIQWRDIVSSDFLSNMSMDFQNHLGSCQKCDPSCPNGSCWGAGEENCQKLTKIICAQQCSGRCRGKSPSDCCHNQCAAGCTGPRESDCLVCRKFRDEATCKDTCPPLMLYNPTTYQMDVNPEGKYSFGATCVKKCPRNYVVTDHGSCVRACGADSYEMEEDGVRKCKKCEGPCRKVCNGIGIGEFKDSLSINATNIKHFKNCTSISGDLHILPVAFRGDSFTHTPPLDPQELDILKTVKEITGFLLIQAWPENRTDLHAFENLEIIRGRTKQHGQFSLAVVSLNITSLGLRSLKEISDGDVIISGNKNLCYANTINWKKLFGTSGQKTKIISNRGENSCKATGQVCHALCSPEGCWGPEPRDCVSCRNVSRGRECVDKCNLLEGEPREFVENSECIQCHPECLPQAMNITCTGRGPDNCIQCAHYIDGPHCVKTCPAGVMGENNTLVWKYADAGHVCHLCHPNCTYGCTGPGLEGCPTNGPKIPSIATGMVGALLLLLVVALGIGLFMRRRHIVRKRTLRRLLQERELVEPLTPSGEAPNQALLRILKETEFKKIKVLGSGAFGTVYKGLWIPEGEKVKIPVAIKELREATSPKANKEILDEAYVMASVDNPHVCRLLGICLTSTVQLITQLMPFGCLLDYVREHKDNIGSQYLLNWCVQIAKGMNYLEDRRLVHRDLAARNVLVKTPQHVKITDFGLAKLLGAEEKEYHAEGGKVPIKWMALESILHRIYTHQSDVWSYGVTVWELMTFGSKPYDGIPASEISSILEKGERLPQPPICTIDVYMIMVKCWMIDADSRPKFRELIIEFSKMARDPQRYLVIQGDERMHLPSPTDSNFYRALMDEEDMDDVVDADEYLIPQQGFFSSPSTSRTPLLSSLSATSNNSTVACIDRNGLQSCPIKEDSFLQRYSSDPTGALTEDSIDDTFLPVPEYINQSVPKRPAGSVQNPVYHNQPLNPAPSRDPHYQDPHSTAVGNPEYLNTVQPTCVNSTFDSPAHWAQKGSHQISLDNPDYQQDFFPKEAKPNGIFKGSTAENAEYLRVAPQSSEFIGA

[8] = biological target: Follistatin-related protein 3 (Homo sapiens) (UniProt O95633); experiment: FSTL3 binders on small-molecule microarrays, primary screen, biochemical, small-molecule microarray, 635 nm fluorescence (AID 1105); conditions: FSTL3 binding, higher = more signal;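 note: score merges emission near 667 nm and signal to noise per printed spot across three slides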
Chain of Follistatin-related protein 3 (Homo sapiens) (O95633 whole entry, looked up): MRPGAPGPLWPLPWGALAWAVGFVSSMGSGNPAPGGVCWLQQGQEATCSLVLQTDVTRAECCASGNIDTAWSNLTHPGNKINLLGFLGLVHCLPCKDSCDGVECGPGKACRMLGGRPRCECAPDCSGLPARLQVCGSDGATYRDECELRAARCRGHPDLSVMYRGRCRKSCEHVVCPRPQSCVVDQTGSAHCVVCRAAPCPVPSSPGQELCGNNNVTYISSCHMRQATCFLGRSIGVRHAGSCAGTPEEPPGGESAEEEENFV

[9] = biological target: Dickkopf-related protein 1 (Homo sapiens) (UniProt O94907); experiment: DKK1 binders on small-molecule microarrays, primary screen, biochemical, small-molecule microarray, 635 nm fluorescence scan (AID 1106); conditions: DKK1 binding, higher = more signal;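 note: score merges emission near 667 nm with signal to noise over three replicate slides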
Chain of Dickkopf-related protein 1 (Homo sapiens) (O94907 whole entry, looked up): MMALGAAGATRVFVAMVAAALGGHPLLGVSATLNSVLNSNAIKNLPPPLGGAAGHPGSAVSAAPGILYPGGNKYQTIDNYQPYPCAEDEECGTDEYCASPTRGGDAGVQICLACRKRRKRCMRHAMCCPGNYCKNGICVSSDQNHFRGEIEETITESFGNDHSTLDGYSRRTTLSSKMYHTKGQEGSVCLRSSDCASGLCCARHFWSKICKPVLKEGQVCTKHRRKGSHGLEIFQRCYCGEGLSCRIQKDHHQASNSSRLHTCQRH

[10] = tested on: Inhibin beta A chain (activin A); experiment: INHBA (activin A) binders on microarrays, primary screen, biochemical, small-molecule microarray, 635 nm fluorescence scan (AID 1107); conditions: small-molecule microarray binding, higher = more signal;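 note: mouse activin A protein probed at 4.33 µg/mL on printed slides; score merges bound-protein fluorescence near 667 nm with spot signal-to-noise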
[11] = tested on: Human papillomavirus type 1a protein E7 (residues 44-93); experiment: HPV1a E7 fragment binders on microarrays, primary screen, biochemical, small-molecule microarray, residues 44-93, 635 nm fluorescence (AID 1108); conditions: small-molecule microarray binding, fluorescence 635 nm; higher = more signal;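 note: E7 fragment applied at 1 µg/mL in TBST for 1 h at 4 C; score combines spot fluorescence with its signal to noise ratio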
[12] = modulators of HCV replicon luciferase signal, primary screen, HCV replication inhibitor project, Huh7 cells, luciferase reporter (AID 1109); conditions: 48 h, higher = more signal;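 note: huh7 hepatoma cells harbouring a luciferase neomycin HCV replicon reporter; luciferase luminescence as measure of HCV replicon replication; test concentration not given here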
[13] = biological target: Left-right determination factor 2 (Homo sapiens) (UniProt O00292); experiment: LEFTY2 binders on small-molecule microarrays, primary screen, biochemical, small-molecule microarray, 635 nm fluorescence scan (AID 1110); conditions: LEFTY2 binding, higher = more signal
Chain of Left-right determination factor 2 (Homo sapiens) (O00292 whole entry, looked up): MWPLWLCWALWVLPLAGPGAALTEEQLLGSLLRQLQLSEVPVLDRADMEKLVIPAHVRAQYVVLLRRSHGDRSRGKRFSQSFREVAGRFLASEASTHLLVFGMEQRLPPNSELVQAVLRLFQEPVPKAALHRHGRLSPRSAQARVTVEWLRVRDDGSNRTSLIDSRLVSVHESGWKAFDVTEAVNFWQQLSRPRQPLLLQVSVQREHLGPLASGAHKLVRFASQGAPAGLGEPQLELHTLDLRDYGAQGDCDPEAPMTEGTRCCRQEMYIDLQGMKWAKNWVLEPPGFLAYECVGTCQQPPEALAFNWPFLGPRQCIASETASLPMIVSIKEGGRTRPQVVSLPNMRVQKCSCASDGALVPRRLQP

[14] = biological target: Calmodulin-1 (Homo sapiens) (UniProt P0DP23); experiment: CALM1 binders on microarrays, EGTA buffer, profiling panel, biochemical, small-molecule microarray, Cy5-labelled CALM1 (AID 1111); conditions: Cy5-CALM1 binding fluorescence, higher = more signal;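 note: labelled calmodulin applied in Tris saline Tween buffer holding calcium plus EGTA and DTT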
[15] = biological target: Calmodulin-1 (Homo sapiens) (UniProt P0DP23); experiment: calcium-bound CALM1 binders on microarrays, profiling panel, artefact control for SMM control-protein annotation, biochemical, small-molecule microarray, Cy5-labelled CALM1, plus calcium (AID 1112); conditions: Cy5-CALM1 binding fluorescence, higher = more signal;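 note: score merges spot fluorescence with signal to noise from triplicate slides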
[16] = small-molecule microarray binders of probe aWnt5a, primary screen, biochemical, biotinylated probe, 635/667 nm fluorescence (AID 1113); conditions: higher = more signal;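 note: score merges 667 nm fluorescence intensity with signal-to-noise per printed feature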
[17] = small-molecule microarray binders of probe aShh, primary screen, biochemical, biotinylated probe, 635/667 nm fluorescence (AID 1114); conditions: higher = more signal;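 note: probe is biotin-labelled aShh protein from a stem cell growth factor screen; measures binding of labelled protein to compounds printed on the slide; score merges feature fluorescence at 667 nm with signal-to-noise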
[18] = small-molecule microarray binders of probe aNog, primary screen, biochemical, biotinylated probe, 635/667 nm fluorescence (AID 1115); conditions: higher = more signal;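 note: probe is biotinylated aNog protein used at 0.15 µg/mL for 1 h at 4 C; z-score combines 667 nm fluorescence of each spot with its signal to noise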
[19] = biological target: Torsin-1A-interacting protein 1 (Homo sapiens) (UniProt Q5JTV8); experiment: LAP1 binders from COS7 cell lysate, primary screen, small-molecule microarray, 635/667 nm fluorescence (AID 1116); conditions: COS7-hLAP1 lysate binding, 635 nm fluorescence, higher = more signal
Chain of Torsin-1A-interacting protein 1 (Homo sapiens) (Q5JTV8 whole entry, looked up): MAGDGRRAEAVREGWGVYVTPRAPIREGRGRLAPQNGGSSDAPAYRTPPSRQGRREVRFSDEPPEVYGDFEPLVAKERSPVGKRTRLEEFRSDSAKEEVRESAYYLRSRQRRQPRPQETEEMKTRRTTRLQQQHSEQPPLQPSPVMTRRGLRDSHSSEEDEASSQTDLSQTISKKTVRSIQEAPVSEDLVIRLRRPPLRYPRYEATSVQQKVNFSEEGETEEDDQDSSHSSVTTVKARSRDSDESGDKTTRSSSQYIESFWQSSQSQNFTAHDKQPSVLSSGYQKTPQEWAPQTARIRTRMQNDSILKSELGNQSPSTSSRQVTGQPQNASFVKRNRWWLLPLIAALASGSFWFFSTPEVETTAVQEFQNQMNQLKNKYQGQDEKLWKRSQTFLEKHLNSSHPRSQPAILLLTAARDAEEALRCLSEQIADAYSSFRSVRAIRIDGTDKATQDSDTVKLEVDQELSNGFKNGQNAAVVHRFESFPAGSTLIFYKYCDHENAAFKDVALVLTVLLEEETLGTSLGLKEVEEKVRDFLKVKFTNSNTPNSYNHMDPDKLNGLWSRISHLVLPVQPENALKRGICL

[20] = biological target: Alpha-bungarotoxin (Bungarus multicinctus) (UniProt P60615); experiment: alpha-bungarotoxin binders on microarray, profiling panel, artefact control for SMM control protein annotation, biochemical, small-molecule microarray, Alexa647 label, 635/667 nm fluorescence (AID 1117); conditions: alpha-BTX-A647 binding fluorescence, higher = more signal
Chain of Alpha-bungarotoxin (Bungarus multicinctus) (P60615 whole entry, looked up): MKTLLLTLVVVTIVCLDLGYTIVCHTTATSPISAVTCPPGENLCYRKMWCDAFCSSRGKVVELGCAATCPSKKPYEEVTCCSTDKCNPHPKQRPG

SMILES	composite z-score [1]	composite z-score [2]	composite z-score [3]	z-score [4]	composite z-score [5]	composite z-score [6]	composite z-score [7]	composite z-score [8]	composite z-score [9]	composite z-score [10]	composite z-score [11]	z-score [12]	composite z-score [13]	composite z-score [14]	composite z-score [15]	composite z-score [16]	composite z-score [17]	composite z-score [18]	composite z-score [19]	composite z-score [20]
Cc1ccc(S[C@]2(C(=O)O)CC(=O)N(C(C)C)[C@@H]2c2ccc(CO)cc2I)cc1	1.33	0.831	1.18	-2.55 (inactive)	0.0877	0.511	-0.645	0.315	-0.27	1.33	0.506	-1.31	-0.195	1.75	0.845	0.0611	0.111	1.65	0.836	1.18
O=C1c2ccccc2[C@](Cc2ccccc2I)(C(=O)NCCN2CCOCC2)[C@H](c2ccc(CO)cc2)N1C1CCCCC1	0.979	1.04	0.77	0.821 (inactive)	0.82	1.3	0.499	1.24	0.941	0.821	0.994	-2.48	0.804	1.13	0.315	0.0286	0.359	0.0308	0.494	1.83
CCN(CC)c1ccc(N2CC=CC34O[C@@H]5C=CCCOC(=O)C5[C@H]3C(=O)N(CCCCCCO)[C@@H]4C2=O)cc1 (stereo not given in full)	1.93	-0.0776	0.414	-1.98 (inactive)	-1.26	-0.39	-0.661	-0.879	-0.555	0.816	-0.873	0.234	-0.395	-0.235	0.307	-0.096	-0.26	-0.229	1.33	-0.419
C=C(C)[C@@H]1CC=C(C(O)C2C=CC3C(=O)N(C)C(=O)C3N2Nc2ccccc2)CC1 (stereo not given in full)	0.433	0.344	0.581	1.98 (inactive)	1.03	1.03	0.928	1.42	1.11	1.43	1.35	-0.626	0.658	-0.27	-0.74	0.0004	-0.142	-0.144	0.296	0.429
Cc1ccc(S[C@]2(C(=O)NC3CC3)CC(=O)N(Cc3ccccc3)[C@@H]2c2ccc(CO)cc2I)cc1	0.562	0.0491	0.717	-1.21 (inactive)	-0.794	-0.281	-1.34	-1.37	-1.59	0.5	0.477	-1.9	-1.2	-0.351	-0.149	-0.0221	-0.0794	0.503	-0.0172	-0.734
C=CCC(OC(C)=O)[C@@H]1[C@@H](N(Cc2ccc(-c3cccc(C(F)(F)F)c3)o2)C(=O)c2ccc(C)cc2)c2cc(OCCCO)ccc2N1C(=O)Cc1ccc2ccccc2c1 (stereo not given in full)	-0.291	-0.183	0.314	-0.337 (inactive)	-0.0662	-1.46	-0.206	-0.458	-0.214	1.14	-0.312	0.237	-0.628	-0.424	-0.352	-0.0704	-0.237	-0.122	-0.127	0.236
C=C[C@H](OC)[C@@H](OC(=O)Nc1ccc(OC)cc1)c1ccc(O)c(F)c1	0.68	-0.446	0.3	-1.27 (inactive)	-0.0655	-0.499	-1.49	-1.19	-1.16	-0.25	0.625	-0.276	-0.644	-1.25	-1.39	-0.28	0.0952	-0.478	1.14	-1.56
NCCCCCNC(=O)[C@@H]1C[C@@H]2C(=O)N[C@@H](Cc3ccccc3)C(=O)N2[C@@H]1c1ccc(O)cc1	1.14	-0.0335	0.475	1.31 (inactive)	1.11	1.17	0.632	1.37	0.484	0.609	1.37	-0.471	0.406	1.18	1.16	-0.0425	-0.138	-0.144	0.672	0.924
C=C(C(=O)CC[C@@H](OC(=O)c1cccnc1)c1ccccc1OCCO)C(C)C	0.0757	-0.181	0.0623	1.34 (inactive)	0.969	0.342	0.029	0.401	0.063	1.34	-0.139	-2.35	0.373	-0.948	-0.895	-0.0643	-0.0977	-0.247	1.85	0.593
COCCOC(=O)N1C(=O)[C@@]2(c3cc(C#CCC(C(=O)OC)C(=O)OC)ccc31)[C@H](C(=O)N1CCN(c3ncccn3)CC1)[C@H]1C(=O)O[C@H](c3ccccc3)[C@H](c3ccccc3)N1[C@@H]2c1ccccc1OCCO	0.664	-0.0805	-0.408	0.476 (inactive)	1.33	1.3	0.926	1.38	0.962	0.286	1.38	-1.94	1.16	0.875	-0.487	-0.0403	-0.17	-0.141	0.351	1.29
C=CC[C@]1(C(=O)NCCCOC)N=C(c2ccc(OCCCO)cc2)O[C@H]1c1ccccc1CN=[N+]=[N-]	1.17	1.45	1.17	0.822 (inactive)	0.944	1.22	0.0673	0.612	0.496	1.21	0.091	-2.09	0.593	2.12	0.988	0.0509	0.228	1.53	1.95	1.14
